# Test results: PubChem BioAssay (NCATS)
# Results filed as inconclusive are left out. A call without a number means that no potency is given here. Active and inactive are the calls of the source. The call rests on the fitted dose curve; in most records, active means well fitted curve in the direction sought with a large enough effect; inconclusive means small, poorly fitted or top-dose-only effect, or another doubt; inactive means no such curve, though single readings can be large; an effect the other way counts as inactive or inconclusive.
# How the values were obtained:
# [1] = qHTS of pediatric cancer cell lines to identify multiple opportunities for drug repurposing: Primary screen for BT-12 cells (AID 1347101); further: nearly all actives have a fitted effect of over 25% in size; further: potency means the concentration at half of the fitted maximal effect
# In short: (§1)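 Cells (500-1,000/well) rested 5 h, then received compounds for 48 h; metabolically active cells were measured by CellTiter-Glo luminescence. Final concentrations spanned up to 46 µM (MIPE, 11-point) or 0.59 nM-46 µM (NPC, 8-point) in primary screens, 11-point in follow-ups.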
# [2] = qHTS of pediatric cancer cell lines to identify multiple opportunities for drug repurposing: Primary screen for RD cells (AID 1347104); further: nearly all actives have a fitted effect of over 55% in size; further: potency means the concentration at half of the fitted maximal effect
# In short: (§2)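 Plated cells (500-1,000 per well, growth media) were allowed to settle for 5 hours, treated with compound dilutions for 48 hours, then lysed with CellTiter-Glo for 15 min at room temperature before luminescence reading.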
# [3] = qHTS of pediatric cancer cell lines to identify multiple opportunities for drug repurposing: Primary screen for MG 63 (6-TG R) cells (AID 1347105); further: nearly all actives have a fitted effect of over 50% in size; further: potency means the concentration at half of the fitted maximal effect
# In short: as §2
# [4] = qHTS of pediatric cancer cell lines to identify multiple opportunities for drug repurposing: Primary screen for control Hh wild type fibroblast cells (AID 1347106);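 further: series mostly up to about 46 µM; a drop in luminescence marks cytotoxicity and a rise apparent proliferation; nearly all actives have a fitted effect of over 55% in size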
# In short: (§3)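 Viability after 48 h compound treatment at 37C, 500-1,000 cells/well, read as ATP luminescence with CellTiter-Glo. Primary screens used 11-point (MIPE, 0.78 nM-46 µM) or 8-point (NPC, 0.59 nM-46 µM) final concentrations; follow-up screens used 11-point dilutions.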
# [5] = qHTS of pediatric cancer cell lines to identify multiple opportunities for drug repurposing: Primary screen for Rh18 cells (AID 1347102); further: nearly all actives have a fitted effect of over 65% in size; further: potency means the concentration at half of the fitted maximal effect
# In short: as §3
# [6] = qHTS of pediatric cancer cell lines to identify multiple opportunities for drug repurposing: Primary screen for OHS-50 cells (AID 1347103); further: nearly all actives have a fitted effect of over 40% in size; further: potency means the concentration at half of the fitted maximal effect
# In short: as §1
# [7] = qHTS of pediatric cancer cell lines to identify multiple opportunities for drug repurposing: Primary screen for Rh30 cells (AID 1347107); further: series mostly up to about 46 µM; nearly all actives have a fitted effect of over 75% in size
# In short: as §3
# [8] = qHTS of pediatric cancer cell lines to identify multiple opportunities for drug repurposing: Primary screen for Rh41 cells (AID 1347108); further: nearly all actives have a fitted effect of over 70% in size; further: potency means the concentration at half of the fitted maximal effect
# In short: as §2
# [9] = qHTS of pediatric cancer cell lines to identify multiple opportunities for drug repurposing: Primary screen for LAN-5 cells (AID 1347100); further: potency means the concentration at half of the fitted maximal effect
# In short: as §3
compound,measurement,setting,value
Clc1ccc(C2(c3ccc(-c4cn[nH]c4)cc3)CCNCC2)cc1,Potency,[1],inactive
same,Potency,[2],26.4 µM (active)
same,Potency,[3],5.9 µM (active)
same,Potency,[4],inactive
C[C@]12CCC3=C4CCC(=O)C=C4CC[C@@H]3[C@H]1CC[C@@]2(O)CC#N,Potency,[1],inactive
same,Potency,[5],inactive
same,Potency,[6],inactive
same,Potency,[3],inactive
same,Potency,[4],inactive
same,Potency,[7],inactive
same,Potency,[8],inactive
O=C(Nc1cccc(Cl)c1)Nc1ncc(CCNc2ncnc3ccsc23)s1,Potency,[9],0.132 µM (active)
same,Potency,[6],7.69 µM (active)
same,Potency,[4],inactive
C#CCN(C)CC1=Cc2ccccc2Oc2ccccc21,Potency,[1],inactive
same,Potency,[5],inactive
same,Potency,[4],inactive
OC(c1cc(C(F)(F)F)nc2c(C(F)(F)F)cccc12)C1CCCCN1 (stereo unspecified),Potency,[9],33.2 µM (active)
same,Potency,[3],inactive
same,Potency,[4],inactive
same,Potency,[7],inactive
same,Potency,[8],inactive
COc1ccc(CCN(C)CCCOc2ccc(S(=O)(=O)c3[nH]c4ccccc4c3C(C)C)cc2)cc1OC,Potency,[9],23.5 µM (active)
same,Potency,[3],inactive
same,Potency,[4],inactive
same,Potency,[7],inactive
Cc1c(C(=O)Nc2ccc(N3C[C@@H](C)O[C@@H](C)C3)nc2)cccc1-c1ccc(OC(F)(F)F)cc1,Potency,[1],13.7 µM (active)
same,Potency,[6],19.3 µM (active)
same,Potency,[3],23.5 µM (active)
same,Potency,[4],inactive
N=C1SC(=Cc2ccc(-c3ccc4c(c3)C(=O)NC4=O)o2)C(=O)N1c1ccc(Br)cc1,Potency,[1],inactive
same,Potency,[5],inactive
same,Potency,[3],inactive
same,Potency,[4],inactive
same,Potency,[7],inactive
CCCCOCCOc1nc(-c2ccc(C(=O)O)c(F)c2)sc1C,Potency,[9],inactive
same,Potency,[4],inactive
COc1cccc(OC)c1-c1cc(C(=O)NC2(C(=O)O)C3CC4CC(C3)CC2C4)nn1-c1ccnc2cc(Cl)ccc12 (stereo unspecified),Potency,[1],inactive
same,Potency,[5],inactive
same,Potency,[2],inactive
same,Potency,[3],inactive
same,Potency,[4],inactive
same,Potency,[7],inactive
same,Potency,[8],inactive
O=C(NC[C@H](O)CO)c1ccncc1Nc1ccc(I)cc1F,Potency,[5],10.5 µM (active)
same,Potency,[6],inactive
same,Potency,[3],inactive
same,Potency,[7],inactive
C[C@@H]1CCO[C@H]2Cn3cc(C(=O)NCc4ccc(F)cc4F)c(=O)c(O)c3C(=O)N12,Potency,[2],inactive
same,Potency,[4],inactive
Oc1ccc(C=Cc2cc(O)cc(O)c2)cc1,Potency,[5],inactive
same,Potency,[3],inactive
same,Potency,[4],inactive
same,Potency,[7],inactive
same,Potency,[8],inactive
COc1cc2c(cc1OC)CC(=O)N(CCCN(C)C[C@H]1Cc3cc(OC)c(OC)cc31)CC2,Potency,[5],inactive
same,Potency,[3],inactive
same,Potency,[4],inactive
same,Potency,[7],inactive
C=CC(=O)Nc1cccc(Sc2nc(Nc3ccc(N4CCN(C)CC4)cc3)ncc2Cl)c1,Potency,[6],27.3 µM (active)
same,Potency,[4],inactive
COc1c(C)c2c(c(O)c1CC=C(C)CCC(=O)O)C(=O)OC2,Potency,[5],inactive
same,Potency,[4],inactive
same,Potency,[7],inactive
same,Potency,[8],inactive
CO[C@@H]1C(N(C)C(=O)c2ccccc2)C[C@H]2O[C@]1(C)n1c3ccccc3c3c4c(c5c6ccccc6n2c5c31)C(=O)NC4=O (stereo partly specified),Potency,[6],inactive
same,Potency,[3],1.48 µM (active)
same,Potency,[7],inactive
same,Potency,[8],inactive
CCC(=C(CC)c1ccc(O)cc1)c1ccc(O)cc1,Potency,[5],inactive
same,Potency,[6],30.6 µM (active)
same,Potency,[3],18.7 µM (active)
same,Potency,[4],inactive
same,Potency,[7],inactive
same,Potency,[8],inactive
CCC(=O)N1CCN(c2ccc(-n3c(=O)ccc4cnc5ccc(-c6cnc7ccccc7c6)cc5c43)cc2C(F)(F)F)CC1,Potency,[6],0.0432 µM (active)
same,Potency,[7],inactive
same,Potency,[8],0.0743 µM (active)
CCCCC[C@H](O)C=C[C@H]1[C@H](O)CC(=O)[C@H]1CC=CCCCC(=O)O,Potency,[5],inactive
same,Potency,[6],inactive
same,Potency,[2],inactive
same,Potency,[3],inactive
same,Potency,[4],inactive
same,Potency,[7],inactive
same,Potency,[8],inactive
CCn1c(-c2nonc2N)nc2cncc(CNC3CCNCC3)c21,Potency,[4],inactive
Cc1cc(OCCCS(C)(=O)=O)cc(C)c1-c1cccc(COc2ccc3c(c2)OC[C@H]3CC(=O)O)c1,Potency,[5],inactive
same,Potency,[3],inactive
same,Potency,[4],inactive
O=C1CN2Cc3c(ccc(Cl)c3Cl)N=C2N1,Potency,[3],inactive
same,Potency,[4],inactive
Fc1ccc(C(c2ccc(F)cc2)N2CCN(CC=Cc3ccccc3)CC2)cc1,Potency,[5],inactive
same,Potency,[6],inactive
same,Potency,[2],inactive
same,Potency,[3],inactive
same,Potency,[7],inactive
CN(C(Cc1ccc(OS(=O)(=O)c2cccc3cnccc23)cc1)C(=O)N1CCN(c2ccccc2)CC1)S(=O)(=O)c1cccc2cnccc12 (stereo unspecified),Potency,[3],14.8 µM (active)
same,Potency,[7],inactive
CN(C)c1ccccc1CN1CCCN(Cc2ccccc2N(C)C)C1c1ccncc1,Potency,[6],27.3 µM (active)
same,Potency,[2],26.4 µM (active)
same,Potency,[3],inactive
same,Potency,[4],inactive
same,Potency,[7],inactive
CO[C@H]1/C=C\O[C@@]2(C)Oc3c(C)c(O)c4c(O)c(c5c(nc6cc(C)ccn65)c4c3C2=O)NC(=O)C(C)=CC=C[C@H](C)[C@H](O)[C@@H](C)[C@@H](O)[C@@H](C)[C@H](OC(C)=O)[C@H]1C,Potency,[3],inactive
same,Potency,[4],inactive
same,Potency,[8],inactive
O=S(=O)(O)c1ccc2cc(N=Nc3cc(S(=O)(=O)O)c4cccnc4c3O)ccc2c1,Potency,[4],inactive
CC(=O)NCCC(=O)N[C@@H](CCC(N)=O)C(=O)N[C@@H](CO)C(=O)N[C@@H](CCC(N)=O)C(=O)N[C@@H](CCC(N)=O)C(=O)N[C@H](C(=O)N[C@@H](Cc1ccccc1)C(=O)N[C@]1(C)CCCCCCC=CCCC[C@@](C)(C(=O)N[C@@H](CCC(N)=O)C(=O)N[C@@H](CC(N)=O)C(N)=O)NC(=O)[C@H](CC(C)C)NC(=O)[C@H](CC(C)C)NC(=O)[C@@H](CCCNC(=N)N)NC(=O)[C@H](Cc2c[nH]c3ccccc23)NC(=O)[C@H](CC(C)C)NC(=O)[C@H](CC(N)=O)NC1=O)[C@H](C)O,Potency,[5],inactive
same,Potency,[3],inactive
same,Potency,[4],inactive
same,Potency,[8],18.7 µM (active)
